The values that follow come from paper PMC9911399, “Two distinct binding modes provide the RNA-binding protein RbFox with extraordinary sequence specificity”.

Substitutions are numbered along the chain they refer to; changes in the protein carry UniProt numbers. The full ranking holds about 16,000 sequences; the median of “ka relative to ugcaugu” is about 0.096, and the highest 2% start at about 0.35. This excerpt belongs to a sample that is enriched for the highest values.

B1: UAUCAAU (DNA:RNA)
RNA: GGGAGACCGGAAUUCAGAUUGUCCUAUCAAUUUAAAUCCCGUCGUAGCCACCA
DNA 1: CAATCTGAATTCCGGTCTCCC
DNA 2: TGGTGGCTACGACGGGATT
B2: CCACUGA (DNA:RNA)
RNA: B1 RNA with U25C, A26C, U27A, A29U, A30G, U31A
DNA 1: CAATCTGAATTCCGGTCTCCC
DNA 2: TGGTGGCTACGACGGGATT
B3: UCUUCCC (DNA:RNA)
RNA: B1 RNA with A26C, C28U, A29C, A30C, U31C
DNA 1: CAATCTGAATTCCGGTCTCCC
DNA 2: TGGTGGCTACGACGGGATT
B4: UUAUACA (DNA:RNA)
RNA: B1 RNA with A26U, U27A, C28U, A30C, U31A
DNA 1: CAATCTGAATTCCGGTCTCCC
DNA 2: TGGTGGCTACGACGGGATT
B5: CAUUUCC (DNA:RNA)
RNA: B1 RNA with U25C, C28U, A29U, A30C, U31C
DNA 1: CAATCTGAATTCCGGTCTCCC
DNA 2: TGGTGGCTACGACGGGATT
B6: CUAUGUG (DNA:RNA)
RNA: GGGAGACCGGAAUUCAGAUUGUCCCUAUGUGUUAAAUCCCGUCGUAGCCACCA
DNA 1: CAATCTGAATTCCGGTCTCCC
DNA 2: TGGTGGCTACGACGGGATT
B7: GGAUGUG (DNA:RNA)
RNA: B6 RNA with C25G, U26G
DNA 1: CAATCTGAATTCCGGTCTCCC
DNA 2: TGGTGGCTACGACGGGATT
B8: GGAUGUC (DNA:RNA)
RNA: B6 RNA with C25G, U26G, G31C
DNA 1: CAATCTGAATTCCGGTCTCCC
DNA 2: TGGTGGCTACGACGGGATT
B9: GUAUGUG (DNA:RNA)
RNA: B6 RNA with C25G
DNA 1: CAATCTGAATTCCGGTCTCCC
DNA 2: TGGTGGCTACGACGGGATT
B10: CGUUGUG (DNA:RNA)
RNA: B6 RNA with U26G, A27U
DNA 1: CAATCTGAATTCCGGTCTCCC
DNA 2: TGGTGGCTACGACGGGATT
B11: CGUGUCG (DNA:RNA)
RNA: B6 RNA with U26G, A27U, U28G, G29U, U30C
DNA 1: CAATCTGAATTCCGGTCTCCC
DNA 2: TGGTGGCTACGACGGGATT
B12: UUAUGUA (DNA:RNA)
RNA: B6 RNA with C25U, G31A
DNA 1: CAATCTGAATTCCGGTCTCCC
DNA 2: TGGTGGCTACGACGGGATT
B13: GGAGAUG (DNA:RNA)
RNA: B6 RNA with C25G, U26G, U28G, G29A
DNA 1: CAATCTGAATTCCGGTCTCCC
DNA 2: TGGTGGCTACGACGGGATT
B14: UUGUAUG (DNA:RNA)
RNA: B6 RNA with C25U, A27G, G29A
DNA 1: CAATCTGAATTCCGGTCTCCC
DNA 2: TGGTGGCTACGACGGGATT
B15: GUGUCCG (DNA:RNA)
RNA: B6 RNA with C25G, A27G, G29C, U30C
DNA 1: CAATCTGAATTCCGGTCTCCC
DNA 2: TGGTGGCTACGACGGGATT
B16: UAUGUCC (DNA:RNA)
RNA: B1 RNA with C28G, A29U, A30C, U31C
DNA 1: CAATCTGAATTCCGGTCTCCC
DNA 2: TGGTGGCTACGACGGGATT
B17: GUGUAUG (DNA:RNA)
RNA: B6 RNA with C25G, A27G, G29A
DNA 1: CAATCTGAATTCCGGTCTCCC
DNA 2: TGGTGGCTACGACGGGATT
B18: ACUCCUU (DNA:RNA)
RNA: B1 RNA with U25A, A26C, A29C, A30U
DNA 1: CAATCTGAATTCCGGTCTCCC
DNA 2: TGGTGGCTACGACGGGATT
B19: UUGUUCC (DNA:RNA)
RNA: B6 RNA with C25U, A27G, G29U, U30C, G31C
DNA 1: CAATCTGAATTCCGGTCTCCC
DNA 2: TGGTGGCTACGACGGGATT
B20: AAAUGUA (DNA:RNA)
RNA: B6 RNA with C25A, U26A, G31A
DNA 1: CAATCTGAATTCCGGTCTCCC
DNA 2: TGGTGGCTACGACGGGATT

This assay concerns the target T1, RBFOX1 RRM RbFoxmut (Fox-RRM*) (Homo sapiens, UniProt Q9NWB1 109-208, R118D;E147R;N151S;E152T).
T1 sequence: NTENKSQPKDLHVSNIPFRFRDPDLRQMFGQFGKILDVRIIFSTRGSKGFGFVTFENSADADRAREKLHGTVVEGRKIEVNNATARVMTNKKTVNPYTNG
Description: EMSA; HiTS-Eq, 1 nM pool, 10 min; buffer printed only for the single-RNA assays: 10 mM Tris pH 7.5, 150 mM NaCl, 3.4 mM EDTA, 0.001% NP-40, 30 C. The following applies: tags: His6 N-terminal (pET28a); label: 5' 32P. The method in brief:
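These values rest on relative association constants, computed from read-count changes of each RNA species versus the control reaction and normalised to the cognate motif. Reads came from free RNA recovered by 8% native PAGE after purified RbFox RRM (wild type or mutant) at increasing concentrations was equilibrated for 10 min in 50 µL with 1 nM of a 5′-radiolabelled pool with 7 randomized nucleotides and DNA-annealed flanks.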
(In EMSA bound probe runs differently from free probe, usually more slowly.)
B1: the binding signal is 0.0491 KA relative to UGCAUGU. Take B2: the binding signal is 0.123 KA relative to UGCAUGU. Take B3: the binding signal was 0.0652 KA relative to UGCAUGU.

As for B4, the binding signal was 0.0696 KA relative to UGCAUGU.

As for B5, the binding signal is 0.0842 KA relative to UGCAUGU. Under B6 stands 0.134 KA relative to UGCAUGU; under B7, 0.451 KA relative to UGCAUGU; under B8, 0.295 KA relative to UGCAUGU. With B9, the binding signal is 0.787 KA relative to UGCAUGU. Consider B10, for which the binding signal is 0.17 KA relative to UGCAUGU.

Regarding B11, the binding signal is 0.126 KA relative to UGCAUGU. As to B12, the binding signal is 0.19 KA relative to UGCAUGU. With B13, the binding signal is 0.312 KA relative to UGCAUGU.

Consider B14, for which the binding signal was 1.24 KA relative to UGCAUGU.

As to B15, the binding signal is 0.216 KA relative to UGCAUGU. Then B16, with 0.107 KA relative to UGCAUGU. Take B17: the binding signal was 1.38 KA relative to UGCAUGU. On to B18, for which the binding signal was 0.0436 KA relative to UGCAUGU.

On to B19, for which the binding signal is 0.104 KA relative to UGCAUGU. Under B20 stands 0.166 KA relative to UGCAUGU.
